This is an account of results in PubChem BioAssay (EPA / NIEHS).

Activity calls are given as the source filed them. Rule for the calls: active = hit-call score of the fitted dose curve at least 0.9, where 1 is the maximum; inactive = score below 0.9.

Read-out in assay [1]: Thrombomodulin, THBD (gene 7056)
In words: BSK_CASM3C_Thrombomodulin: BioMAP Diversity Plus: CASM3C Assay for Thrombomodulin Biomarker Activity (AID 2283051).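 Note: thrombomodulin protein level measured by ELISA 24 h after dosing.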 Particulars: primary human coronary artery smooth muscle cells; actives raise or lower the signal.

Read-out in assay [2]: Tissue Factor, F3 (gene 2152)
In words: BSK_CASM3C_TissueFactor: BioMAP Diversity Plus: CASM3C Assay for Tissue Factor Biomarker Activity (AID 2283052).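 Note: cell surface tissue factor protein level read by ELISA.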 Particulars: primary human coronary artery smooth muscle cells; actives raise or lower the signal.

Read-out in assay [3]: Interferon-gamma inducible Protein 10 (IP10), CXCL10 (gene 3627)
In words: BSK_hDFCGF_IP10: BioMAP Diversity Plus: hDFCGF Assay for Interferon-gamma inducible Protein 10 (IP10) Biomarker Activity (AID 2283053). Particulars: primary human foreskin fibroblasts; actives raise or lower the signal. Summed up: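 Chemical-treated human skin fibroblasts (primary) were sampled at 24 h for IP-10 by ELISA. Both increases and decreases relative to DMSO were scored.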

Read-out in assay [4]: Urokinase-type plasminogen activator receptor (uPAR), PLAUR (gene 5329)
In words: BSK_CASM3C_uPAR: BioMAP Diversity Plus: CASM3C Assay for Urokinase-type plasminogen activator receptor (uPAR) Biomarker Activity (AID 2283054).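 Note: cell-surface uPAR protein level quantified by ELISA.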 Particulars: primary human coronary artery smooth muscle cells; actives raise or lower the signal.

Read-out in assay [5]: Vascular cell adhesion molecule 1 (VCAM1), VCAM1 (gene 7412)
Put plainly: BSK_CASM3C_VCAM1: BioMAP Diversity Plus: CASM3C Assay for Vascular cell adhesion molecule 1 (VCAM1) Biomarker Activity (AID 2283055).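 Note: VCAM-1 protein level quantified by ELISA on the cells.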 Particulars: primary human coronary artery smooth muscle cells; actives raise or lower the signal.

Read-out in assay [6]: Epidermal growth factor receptor (EGFR), EGFR (gene 1956)
In words: BSK_hDFCGF_EGFR: BioMAP Diversity Plus: hDFCGF Assay for Epidermal growth factor receptor (EGFR) Biomarker Activity (AID 2283057). Particulars: primary human foreskin fibroblasts; actives raise or lower the signal. A digest of the protocol:
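Cell-based multiplexed assay in primary human foreskin fibroblasts. EGFR is read by ELISA 24 h after treatment and compared with DMSO controls.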

Read-out in assay [7]: Interleukin-8 (IL8), CXCL8 (gene 3576)
In words: BSK_hDFCGF_IL8: BioMAP Diversity Plus: hDFCGF Assay for Interleukin-8 (IL8) Biomarker Activity (AID 2283058). Particulars: primary human foreskin fibroblasts; actives raise or lower the signal. Summed up: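 Primary human foreskin fibroblasts (hDFCGF system) dosed with chemical; IL-8 measured by ELISA 24 hours later. Bidirectional curve fitting relative to DMSO baseline; cytotoxicity tracked in parallel cultures by SRB total protein staining.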

Assay [8] can be described thus: BSK_hDFCGF_Proliferation: Cell Proliferation Assessment in the BioMAP Diversity Plus: hDFCGF Assay (AID 2283059).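 Note: curves fitted for both rise and fall of signal versus DMSO baseline.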 Particulars: primary human foreskin fibroblasts. Summed up:
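Steps: dose primary human dermal fibroblasts (foreskin); […] fix in 10% TCA; stain with 0.1% SRB; read 560 nm; fit gain or loss of signal against DMSO.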

Read-out in assay [9]: Macrophage colony-stimulating factor (MCSF), CSF1 (gene 1435)
In words: BSK_hDFCGF_MCSF: BioMAP Diversity Plus: hDFCGF Assay for Macrophage colony-stimulating factor (MCSF) Biomarker Activity (AID 2283060). Particulars: primary human foreskin fibroblasts; actives raise or lower the signal. A digest of the protocol: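 Human foreskin fibroblast primary cultures; M-CSF measured by ELISA 24 hours after chemical dosing. Bidirectional fitting relative to DMSO, with overt cytotoxicity tracked by parallel SRB total-protein staining (0.1% SRB, 10% TCA fixation, 560 nm).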

For `CCc1c(C)cc(N)c(CC)c1N`, the outcome in assay [1], in assay [2], in assay [3], in [4], in assay [5] and in assay [6] was inactive. Further, the outcome in assay [7], in assay [8] and in [9] was inactive.
On to `CCCCCCCCCCCCCCCCCC(=O)OCC(CC)CCCC` (stereo not given), for which the outcome in assay [1], in assay [2], in assay [3], in assay [4], in assay [5] and in assay [6] was inactive. For the same compound, the outcome in assay [7], in [8] and in assay [9] was inactive.
Turning to `CC1COc2ccccc2N1C(=O)C(Cl)Cl` (stereo not given), the result in assay [1], in assay [3], in [6], in [7] and in assay [9] was inactive. For the same compound, the AC50 in [2] was 4.8 µM (active); in assay [4], 7.08 µM (active); in assay [5] it was 10.2 µM (active); in assay [8], 8.61 µM (active).
For the compound `CC(=O)/C=C/C1=C(C)CCCC1(C)C`, the outcome in assay [1], in [2], in [3], in assay [4], in assay [6] and in assay [7] was inactive. Further, the result in [8] and in assay [9] was inactive. Also, the AC50 in [5] was 0.016 µM (active).
On to `O=C(O)c1cn(-c2ccc(F)cc2)c2cc(N3CCNCC3)c(F)cc2c1=O`, for which the outcome in [1], in assay [2], in [3], in assay [4], in assay [5] and in assay [6] was inactive. For the same compound, the result in assay [7], in assay [8] and in [9] was inactive.
Take `CC(C)(COC(=O)c1ccccc1)COC(=O)c1ccccc1`: the outcome in [1], in assay [2], in [3], in assay [4], in assay [5] and in assay [6] was inactive. Besides, the outcome in assay [7] was inactive. The AC50 in assay [8] was 32.1 µM (active); in [9], 20 µM (active).
For the compound `N#Cc1ccc(CC(=NNC(=O)Nc2ccc(OC(F)(F)F)cc2)c2cccc(C(F)(F)F)c2)cc1`, the result in assay [1], in assay [2], in assay [3], in assay [4], in assay [5] and in assay [6] was inactive. Besides, the result in [7], in assay [8] and in [9] was inactive.
Take `CC(=O)OCCC(C)CC(C)(C)C` (stereo not given): the result in assay [1], in assay [2], in assay [3], in assay [4], in assay [5] and in assay [6] was inactive. The outcome in assay [7], in [8] and in assay [9] was inactive.
For the compound `O=[N+]([O-])c1cc(C(F)(F)F)ccc1Cl`, the outcome in assay [1], in assay [2], in [3], in [4], in assay [5] and in assay [6] was inactive. Also, the outcome in [7] and in assay [9] was inactive. Besides, the AC50 in assay [8] is 0.0171 µM (active).
For the compound `C#C[C@]1(O)CC[C@H]2[C@@H]3CCC4=Cc5oncc5C[C@]4(C)[C@H]3CC[C@@]21C`, the outcome in assay [1], in assay [2], in assay [3], in assay [4], in assay [6] and in assay [7] was inactive. The result in assay [8] and in assay [9] was inactive. Moreover, the AC50 in [5] is 25 µM (active).

A word on the AC50: it is the concentration at which the activity in the assay is half-maximal.
